Results as given in the supplement of paper PMC10849652.
The full data set covers some 8,800 targets. This sample favours those with a hit. About 0.5% of all pairs of compound and target were hits.

Key:
Assay in all cases: log2 fold change, soluble protein after heating vs DMSO (PISA); higher = thermal stabilisation; K562 lysate, 10 uM; active = over 0.2 and 3.5 SD of the protein, either way, in both replicates (recomputed)
lapatinib = compound: CS(=O)(=O)CCNCc1ccc(-c2ccc3ncnc(Nc4ccc(OCc5cccc(F)c5)c(Cl)c4)c3c2)o1 [lapatinib]
Outline: (§1)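 A 30 min treatment with 10 μM compound was applied to crude K562 extract at 1 mg/mL protein in PBS pH 7.4 with 1 mM MgCl2. Heating for 3 min spanned 48°C-58°C, after which aliquots were pooled, adjusted to 0.5% NP-40 at 4°C and spun at 21,000xg for 90 min. TMTpro 16plex LC-MS/MS of the supernatant, with channel sums equalised, gave values recorded as log-two fold change in thermal stability against solvent controls, from duplicates.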

pictilisib = compound: CS(=O)(=O)N1CCN(Cc2cc3nc(-c4cccc5[nH]ncc45)nc(N4CCOCC4)c3s2)CC1 [pictilisib]
Outline: as §1

crizotinib = compound: C[C@@H](Oc1cc(-c2cnn(C3CCNCC3)c2)cnc1N)c1c(Cl)ccc(F)c1Cl [crizotinib]
Outline: as §1

[1] = compound: C[C@H](C1=CC=C(C=C1)C(=O)NC2=C3C=CNC3=NC=C2)N
Outline: as §1

duvelisib = compound: C[C@H](Nc1ncnc2nc[nH]c12)c1cc2cccc(Cl)c2c(=O)n1-c1ccccc1 [duvelisib]
Outline: as §1

gandotinib = compound: Cc1cc(Nc2cc(CN3CCOCC3)c3nc(C)c(Cc4ccc(Cl)cc4F)n3n2)n[nH]1 [gandotinib]
Outline: as §1

tozasertib = compound: Cc1cc(Nc2cc(N3CCN(C)CC3)nc(Sc3ccc(NC(=O)C4CC4)cc3)n2)n[nH]1 [tozasertib]
Outline: as §1

doramapimod = compound: Cc1ccc(-n2nc(C(C)(C)C)cc2NC(=O)Nc2ccc(OCCN3CCOCC3)c3ccccc23)cc1 [doramapimod]
Outline: as §1

bafetinib = compound: Cc1ccc(NC(=O)c2ccc(CN3CC[C@H](N(C)C)C3)c(C(F)(F)F)c2)cc1Nc1nccc(-c2cncnc2)n1 [bafetinib]
Outline: as §1

[2] = compound: Cc1cccc(CC(=O)N2CCc3c2ccc(-c2cn(C)c4ncnc(N)c24)c3F)n1
Outline: as §1

nilotinib = compound: Cc1cn(-c2cc(NC(=O)c3ccc(C)c(Nc4nccc(-c5cccnc5)n4)c3)cc(C(F)(F)F)c2)cn1 [nilotinib]
Outline: as §1

[3] = compound: Cc1nc(Nc2n[nH]c3c2CN(C(=O)N[C@H](CN(C)C)c2ccccc2)C3(C)C)c2sccc2n1
Outline: as §1

dasatinib = compound: Cc1nc(Nc2ncc(C(=O)Nc3c(C)cccc3Cl)s2)cc(N2CCN(CCO)CC2)n1 [dasatinib]
Outline: as §1

[4] = compound: Cc1ncc(-c2ccnc(Nc3ccc(S(C)(=O)=O)cc3)n2)n1C(C)C
Outline: as §1

[5] = compound: Cn1cc(-c2ccc3c(c2)CCN3C(=O)Cc2cccc(C(F)(F)F)c2)c2c(N)ncnc21
Outline: as §1

quisinostat = compound: Cn1cc(CNCC2CCN(c3ncc(C(=O)NO)cn3)CC2)c2ccccc21 [quisinostat]
Outline: as §1

tipifarnib = compound: Cn1cncc1[C@@](N)(c1ccc(Cl)cc1)c1ccc2c(c1)c(-c1cccc(Cl)c1)cc(=O)n2C [tipifarnib]
Outline: as §1

[6] = compound: NC(=O)Nc1cc(-c2cccc(F)c2)sc1C(=O)N[C@H]1CCCNC1
Outline: as §1

[7] = compound: NC(=O)c1cnc(N[C@@H]2CCCC[C@@H]2N)nc1Nc1cccc(-n2nccn2)c1
Outline: as §1

[8] = compound: NC1(c2ccc(-c3nc4ccn5c(=O)[nH]nc5c4cc3-c3ccccc3)cc2)CCC1
Outline: as §1

Measured: log2 fold change

YTHDF3 (UniProt Q7Z739)
UniProt Q7Z739, sequence (Q7Z739 whole entry, looked up): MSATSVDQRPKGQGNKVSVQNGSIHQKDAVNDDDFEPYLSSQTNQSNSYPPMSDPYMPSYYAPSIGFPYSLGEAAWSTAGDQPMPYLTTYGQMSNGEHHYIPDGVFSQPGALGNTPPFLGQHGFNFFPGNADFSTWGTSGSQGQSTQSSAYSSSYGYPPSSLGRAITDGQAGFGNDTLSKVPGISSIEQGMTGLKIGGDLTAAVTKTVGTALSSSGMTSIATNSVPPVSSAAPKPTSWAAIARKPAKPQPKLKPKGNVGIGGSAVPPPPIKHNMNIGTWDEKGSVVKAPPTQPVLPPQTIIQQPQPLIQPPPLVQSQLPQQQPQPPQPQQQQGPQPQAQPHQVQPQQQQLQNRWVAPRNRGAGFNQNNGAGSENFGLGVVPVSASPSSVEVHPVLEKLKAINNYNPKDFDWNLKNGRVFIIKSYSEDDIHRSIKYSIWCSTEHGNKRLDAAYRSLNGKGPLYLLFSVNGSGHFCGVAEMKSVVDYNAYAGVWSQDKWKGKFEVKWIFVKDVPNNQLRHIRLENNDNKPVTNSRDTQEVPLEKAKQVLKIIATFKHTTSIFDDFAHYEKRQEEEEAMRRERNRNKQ
inactive: lapatinib -0.065 | pictilisib 0.05 | crizotinib 0.01 | [1] -0.035 | duvelisib 0.017 | gandotinib 0.107 | tozasertib -0.03 | doramapimod 0.078 | bafetinib -0.073 | [2] 0.097 | nilotinib -0.246 | [3] -0.038 | dasatinib 0.022 | [4] 0.014 | [5] -0.006 | quisinostat -0.06 | tipifarnib -0.311 | [6] 0.063 | [7] -0.016 | [8] -0.039

XPO1 (UniProt O14980)
inactive: lapatinib -0.039 | pictilisib 0 | crizotinib -0.034 | [1] -0.037 | duvelisib -0.026 | gandotinib -0.043 | tozasertib 0.021 | doramapimod -0.001 | bafetinib -0.02 | [2] 0.07 | nilotinib 0.011 | [3] -0.011 | dasatinib -0.038 | [4] -0.014 | [5] 0.021 | quisinostat -0.007 | tipifarnib -0.009 | [6] 0.021 | [7] 0.011 | [8] 0.006

ZZEF1 (UniProt O43149)
inactive: lapatinib -0.023 | pictilisib -0.024 | crizotinib -0.092 | [1] -0.113 | duvelisib 0.028 | gandotinib 0.038 | tozasertib -0.011 | doramapimod 0.029 | bafetinib -0.083 | [2] 0.123 | nilotinib -0.022 | [3] 0 | dasatinib -0.018 | [4] 0.015 | [5] -0.006 | quisinostat -0.07 | tipifarnib 0.007 | [6] 0.008 | [7] 0.021 | [8] -0.03

USP10 isoform 2 (UniProt Q14694)
inactive: lapatinib -0.01 | pictilisib -0.015 | crizotinib -0.03 | [1] -0.024 | duvelisib 0.009 | gandotinib -0.046 | tozasertib -0.014 | doramapimod -0.016 | bafetinib -0.014 | [2] 0.028 | nilotinib -0.022 | [3] 0.013 | dasatinib -0.058 | [4] 0.013 | [5] -0.013 | quisinostat -0.081 | tipifarnib -0.007 | [6] 0.034 | [7] -0.011 | [8] -0.012

YEATS4 (UniProt O95619)
inactive: lapatinib 0.023 | pictilisib 0.026 | crizotinib 0.02 | duvelisib -0.015 | gandotinib -0.126 | tozasertib -0.006 | doramapimod 0.064 | bafetinib -0.033 | [2] -0.083 | nilotinib 0.1 | [3] 0.154 | dasatinib 0.11 | [4] -0.196 | [5] 0.035 | quisinostat -0.038 | tipifarnib 0.071 | [6] -0.011 | [7] 0.018 | [8] 0.044
active: [1] 0.609

UNC13D (UniProt Q70J99)
inactive: lapatinib -0.032 | pictilisib -0.032 | crizotinib -0.038 | [1] 0.029 | duvelisib -0.039 | gandotinib -0.089 | tozasertib -0.015 | doramapimod 0.009 | bafetinib -0.066 | [2] 0.002 | nilotinib 0.043 | [3] -0.014 | dasatinib -0.05 | [4] 0 | [5] 0 | quisinostat -0.079 | tipifarnib -0.006 | [6] 0.05 | [7] 0.022 | [8] -0.024

ZHX1 (UniProt Q9UKY1)
UniProt Q9UKY1, sequence (Q9UKY1 whole entry, looked up): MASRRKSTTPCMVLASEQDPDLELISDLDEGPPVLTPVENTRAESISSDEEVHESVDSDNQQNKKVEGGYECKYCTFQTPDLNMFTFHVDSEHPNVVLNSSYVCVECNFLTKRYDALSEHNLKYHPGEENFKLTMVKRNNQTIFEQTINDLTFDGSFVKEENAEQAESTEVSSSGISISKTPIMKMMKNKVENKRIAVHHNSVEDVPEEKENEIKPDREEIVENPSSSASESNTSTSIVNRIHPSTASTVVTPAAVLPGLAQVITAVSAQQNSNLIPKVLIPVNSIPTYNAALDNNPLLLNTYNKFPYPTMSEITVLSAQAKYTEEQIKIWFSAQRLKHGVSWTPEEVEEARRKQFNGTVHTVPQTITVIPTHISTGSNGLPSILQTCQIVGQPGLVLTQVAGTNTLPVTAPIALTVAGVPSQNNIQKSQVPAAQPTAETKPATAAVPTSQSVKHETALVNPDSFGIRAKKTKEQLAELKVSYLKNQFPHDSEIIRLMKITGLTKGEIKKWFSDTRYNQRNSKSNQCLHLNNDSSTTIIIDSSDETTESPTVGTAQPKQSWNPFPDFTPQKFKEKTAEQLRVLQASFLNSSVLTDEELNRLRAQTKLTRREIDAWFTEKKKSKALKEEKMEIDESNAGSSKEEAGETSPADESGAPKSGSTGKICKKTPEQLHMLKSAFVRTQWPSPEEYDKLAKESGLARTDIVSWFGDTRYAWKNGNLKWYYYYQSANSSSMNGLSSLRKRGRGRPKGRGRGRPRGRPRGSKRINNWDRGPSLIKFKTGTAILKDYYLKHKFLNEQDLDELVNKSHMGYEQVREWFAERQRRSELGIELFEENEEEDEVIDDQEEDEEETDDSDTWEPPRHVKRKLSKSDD
active: [1] -0.57 | gandotinib 0.475 | [2] 0.431
inactive: lapatinib 0.014 | pictilisib 0.003 | crizotinib 0.018 | duvelisib 0.038 | tozasertib -0.09 | doramapimod -0.013 | bafetinib -0.08 | nilotinib 0.011 | [3] -0.012 | dasatinib 0 | [4] 0.06 | [5] -0.096 | quisinostat -0.035 | tipifarnib 0.007 | [6] 0.039 | [7] -0.047 | [8] -0.011

USP34 (UniProt Q70CQ2)
UniProt Q70CQ2, sequence (Q70CQ2 whole entry, looked up): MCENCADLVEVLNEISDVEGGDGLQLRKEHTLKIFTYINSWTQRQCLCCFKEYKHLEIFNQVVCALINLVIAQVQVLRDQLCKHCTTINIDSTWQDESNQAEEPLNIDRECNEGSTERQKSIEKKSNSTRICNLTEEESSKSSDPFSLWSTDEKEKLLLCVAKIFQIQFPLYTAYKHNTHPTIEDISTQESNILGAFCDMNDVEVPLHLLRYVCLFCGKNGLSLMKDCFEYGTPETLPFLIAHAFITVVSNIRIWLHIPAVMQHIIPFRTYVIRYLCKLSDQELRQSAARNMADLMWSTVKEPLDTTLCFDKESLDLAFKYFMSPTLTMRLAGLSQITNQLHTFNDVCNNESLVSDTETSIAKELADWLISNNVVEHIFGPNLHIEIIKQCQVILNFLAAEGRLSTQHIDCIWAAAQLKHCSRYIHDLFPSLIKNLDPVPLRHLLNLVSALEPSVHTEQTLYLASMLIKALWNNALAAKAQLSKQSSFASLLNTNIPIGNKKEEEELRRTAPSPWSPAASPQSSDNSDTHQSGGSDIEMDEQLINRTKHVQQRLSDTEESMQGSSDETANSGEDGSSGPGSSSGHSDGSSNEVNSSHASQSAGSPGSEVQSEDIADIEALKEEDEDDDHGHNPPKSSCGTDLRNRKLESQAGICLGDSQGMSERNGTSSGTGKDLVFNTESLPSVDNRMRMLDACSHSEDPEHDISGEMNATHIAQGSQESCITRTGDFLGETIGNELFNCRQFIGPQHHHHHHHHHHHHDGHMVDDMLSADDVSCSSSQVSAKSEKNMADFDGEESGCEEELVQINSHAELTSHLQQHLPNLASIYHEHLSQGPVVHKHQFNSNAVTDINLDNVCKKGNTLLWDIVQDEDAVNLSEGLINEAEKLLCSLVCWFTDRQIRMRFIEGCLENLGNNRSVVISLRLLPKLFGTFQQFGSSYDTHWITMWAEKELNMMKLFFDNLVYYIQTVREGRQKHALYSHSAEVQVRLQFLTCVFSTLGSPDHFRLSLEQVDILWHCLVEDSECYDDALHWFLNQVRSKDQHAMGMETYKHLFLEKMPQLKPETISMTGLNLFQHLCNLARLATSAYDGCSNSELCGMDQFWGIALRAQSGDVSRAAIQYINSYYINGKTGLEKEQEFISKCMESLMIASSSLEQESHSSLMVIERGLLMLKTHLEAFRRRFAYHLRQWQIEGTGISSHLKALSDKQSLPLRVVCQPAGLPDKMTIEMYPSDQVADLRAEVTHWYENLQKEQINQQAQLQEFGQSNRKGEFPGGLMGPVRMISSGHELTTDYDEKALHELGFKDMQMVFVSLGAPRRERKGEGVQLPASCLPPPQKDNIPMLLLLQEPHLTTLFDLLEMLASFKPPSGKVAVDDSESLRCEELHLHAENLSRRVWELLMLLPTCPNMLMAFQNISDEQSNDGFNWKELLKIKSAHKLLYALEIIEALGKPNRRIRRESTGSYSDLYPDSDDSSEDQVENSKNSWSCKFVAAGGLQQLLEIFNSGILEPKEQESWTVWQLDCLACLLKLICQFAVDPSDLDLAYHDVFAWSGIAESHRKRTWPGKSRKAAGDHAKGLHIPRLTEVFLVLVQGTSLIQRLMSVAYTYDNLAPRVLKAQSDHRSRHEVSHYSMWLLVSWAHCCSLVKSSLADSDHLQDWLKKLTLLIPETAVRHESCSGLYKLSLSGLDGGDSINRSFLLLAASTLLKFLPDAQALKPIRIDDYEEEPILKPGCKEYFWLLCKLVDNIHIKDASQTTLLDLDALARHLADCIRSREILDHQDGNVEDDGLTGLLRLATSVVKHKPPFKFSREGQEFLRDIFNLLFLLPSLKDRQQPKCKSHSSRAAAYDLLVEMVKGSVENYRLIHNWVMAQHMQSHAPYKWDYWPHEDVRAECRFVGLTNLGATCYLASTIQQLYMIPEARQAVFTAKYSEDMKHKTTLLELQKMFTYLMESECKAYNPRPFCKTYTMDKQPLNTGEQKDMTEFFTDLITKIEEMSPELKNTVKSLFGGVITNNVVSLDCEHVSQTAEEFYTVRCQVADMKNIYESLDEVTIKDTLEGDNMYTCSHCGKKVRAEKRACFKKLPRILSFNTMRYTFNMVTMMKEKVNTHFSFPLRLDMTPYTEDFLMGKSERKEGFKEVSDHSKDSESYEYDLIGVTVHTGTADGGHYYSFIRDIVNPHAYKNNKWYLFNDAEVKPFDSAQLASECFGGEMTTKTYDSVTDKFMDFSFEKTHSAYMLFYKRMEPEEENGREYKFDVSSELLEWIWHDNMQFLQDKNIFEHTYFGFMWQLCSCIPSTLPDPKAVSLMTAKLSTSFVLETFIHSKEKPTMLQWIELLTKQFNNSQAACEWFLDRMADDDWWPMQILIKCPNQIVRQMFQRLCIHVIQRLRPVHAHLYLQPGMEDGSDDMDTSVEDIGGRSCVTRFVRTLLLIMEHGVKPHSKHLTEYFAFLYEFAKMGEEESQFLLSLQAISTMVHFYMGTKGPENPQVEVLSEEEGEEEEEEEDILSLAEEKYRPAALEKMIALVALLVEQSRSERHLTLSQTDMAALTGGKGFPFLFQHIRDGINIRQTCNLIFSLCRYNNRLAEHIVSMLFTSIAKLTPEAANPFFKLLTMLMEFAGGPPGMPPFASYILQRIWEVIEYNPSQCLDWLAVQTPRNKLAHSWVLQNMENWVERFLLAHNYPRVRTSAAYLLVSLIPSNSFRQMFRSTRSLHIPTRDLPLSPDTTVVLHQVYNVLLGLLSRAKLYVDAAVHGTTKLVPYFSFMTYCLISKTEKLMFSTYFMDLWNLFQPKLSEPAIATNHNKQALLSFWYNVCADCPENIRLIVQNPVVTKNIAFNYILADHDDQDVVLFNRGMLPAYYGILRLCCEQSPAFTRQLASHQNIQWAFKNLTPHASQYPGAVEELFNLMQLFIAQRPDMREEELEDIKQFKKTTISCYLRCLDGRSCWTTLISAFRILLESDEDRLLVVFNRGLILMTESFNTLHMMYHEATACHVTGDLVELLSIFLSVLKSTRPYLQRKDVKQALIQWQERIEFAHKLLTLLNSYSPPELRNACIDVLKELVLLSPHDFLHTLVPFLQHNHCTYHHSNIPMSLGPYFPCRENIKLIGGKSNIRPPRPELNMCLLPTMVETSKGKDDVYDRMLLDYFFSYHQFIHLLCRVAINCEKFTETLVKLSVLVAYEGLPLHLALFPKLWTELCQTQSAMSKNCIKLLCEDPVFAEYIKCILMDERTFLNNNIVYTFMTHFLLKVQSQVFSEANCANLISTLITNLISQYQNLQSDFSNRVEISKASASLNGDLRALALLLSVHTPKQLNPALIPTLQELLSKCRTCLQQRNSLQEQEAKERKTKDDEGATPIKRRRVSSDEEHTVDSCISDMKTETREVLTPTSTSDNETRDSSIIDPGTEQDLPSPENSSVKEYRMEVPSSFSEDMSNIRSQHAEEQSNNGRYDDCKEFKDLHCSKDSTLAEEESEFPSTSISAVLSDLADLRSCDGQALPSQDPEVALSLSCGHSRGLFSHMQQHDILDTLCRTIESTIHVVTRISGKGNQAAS
inactive: lapatinib -0.002 | pictilisib -0.008 | crizotinib -0.094 | [1] 0.03 | duvelisib 0.004 | gandotinib -0.122 | tozasertib 0.011 | doramapimod 0.01 | bafetinib -0.041 | [2] 0.018 | nilotinib -0.018 | [3] -0.002 | dasatinib -0.042 | [4] -0.018 | [5] 0.023 | quisinostat -0.041 | tipifarnib 0.021 | [6] 0.074 | [7] 0.018 | [8] 0
